NRP1-CendR mod: modulators of CendR peptide binding to NRP-1, primary screen, biochemical, fluorescence polarization, uHTS; Neuropilin-1 (Homo sapiens), O14786; FAM-RPARPAR peptide binding to NRP-1; inhibition, % at 25 µM; 360,000 tested, 0.85% active; AID 602438, 2012;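 active = inhibition or corrected inhibition above about 18%, plus a signal ratio from 0.5 to 1.5, limit read from the data, passing the limit was not always enough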
APOBEC3G inh: APOBEC3G DNA deaminase inhibitors, primary screen, biochemical, fluorescence, single-stranded DNA substrate, uHTS | recombinant A3G, ssDNA deamination FAM/TAMRA fluorescence | inhibition, % at 20 µM | 330,000 tested, 0.28% active;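 active = inhibition of at least 40% at 20 µM, with no more than 30% in the related APOBEC3A deaminase screen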
ADAM10 inh: human ADAM10 inhibitors, primary screen, biochemical, QFRET, HTS. AID 720582, 2013. Disintegrin and metalloproteinase domain-containing protein 10 (Homo sapiens), O14672. inhibition, % at 7 µM. 370,000 tested, 0.62% active. recombinant ADAM10, EDANS/DABCYL FRET peptide cleavage, 3 h;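 active = inhibition above a per-campaign cutoff equal to the mean of compounds falling between control-based bounds plus 3 SD, cut at about 20% in these data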
Target sequence (O14672 214-748 limits assumed): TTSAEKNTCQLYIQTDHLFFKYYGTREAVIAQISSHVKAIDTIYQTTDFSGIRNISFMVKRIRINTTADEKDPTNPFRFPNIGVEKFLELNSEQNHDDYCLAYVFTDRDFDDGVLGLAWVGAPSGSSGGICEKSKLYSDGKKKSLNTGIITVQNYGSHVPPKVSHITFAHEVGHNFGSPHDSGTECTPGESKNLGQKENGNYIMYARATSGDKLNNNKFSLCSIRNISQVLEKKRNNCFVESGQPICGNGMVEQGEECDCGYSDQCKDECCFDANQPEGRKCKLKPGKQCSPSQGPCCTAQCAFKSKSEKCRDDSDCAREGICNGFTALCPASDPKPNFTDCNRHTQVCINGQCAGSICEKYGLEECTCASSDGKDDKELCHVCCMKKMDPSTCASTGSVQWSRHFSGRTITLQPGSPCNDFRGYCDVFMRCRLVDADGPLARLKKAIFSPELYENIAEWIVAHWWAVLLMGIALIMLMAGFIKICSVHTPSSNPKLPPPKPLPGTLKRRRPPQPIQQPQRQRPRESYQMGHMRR
ADAM17 inh: ADAM17 inhibitors, primary screen, biochemical, QFRET; inhibition, % at 6.95 µM; recombinant ADAM17, EDANS/DABCYL FRET peptide cleavage; AID 720648, 2013; 370,000 tested, 0.83% active;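 active = inhibition above the mean of compounds lying between control limits plus 3 SD, set per campaign, cut at about 8.5% in these data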
A3A deaminase: APOBEC3A ssDNA deaminase inhibitors, primary screen, selectivity assay for APOBEC3G inhibitor project, biochemical, FAM/TAMRA oligo cleavage fluorescence. 330,000 tested, 0.41% active. inhibition, % at 20 µM. recombinant A3A, FAM/TAMRA ssDNA deamination fluorescence;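 active = at least 40% inhibition at 20 µM here, with at most 30% in a related deaminase screen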
APOBEC3A confirm: APOBEC3A deaminase inhibitors, retest, confirmation, selectivity assay for APOBEC3G inhibitor project, biochemical, single concentration, fluorescence readout; recombinant A3A, ssDNA deaminase UDG fluorescence assay; 1,400 tested, 63% active; shares compounds with A3A deaminase; inhibition, % at 20 µM;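 active = inhibition reaching a set limit, 80% of the first screen's cutoff, at 20 µM in any replicate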
UDG A3A counter: E. coli UDG inhibitors, confirmation, counter-screen for APOBEC3A inhibitor project, biochemical, single concentration, fluorescence, FAM/TAMRA oligo | UDG counterscreen, FAM/TAMRA uracil oligo fluorescence | 1,000 tested, under 10 active | AID 504714, 2011 | shares compounds with A3A deaminase | inhibition, % at 20 µM; call rule not given here
Each line names hits and unclear results; the compound was inactive in the other large screens (follow-up assays come after a bar, where shown). A selection: hits, their analogues and other compounds. The true share with any hit is near 2.4%.

CCCCC[n+]1cccc2c3ccccc3ccc21	A3A deaminase 55 | APOBEC3A confirm 72 | UDG A3A counter inactive
CN(C)CCN1C(=O)C(=O)/C(=C(/O)c2ccccc2)C1c1ccccc1F (stereo not given)	A3A deaminase 72 | APOBEC3A confirm inactive | UDG A3A counter inactive
CC(/C=N\NC(=O)CSc1nnc(-c2ccc(Br)cc2)n1-c1ccccc1)=C\c1ccco1	none (no result: NRP1-CendR mod, APOBEC3G inh, A3A deaminase)
COC(=O)C1=C(C)N(C)C(=NCc2ccc3c(c2)OCO3)NC1c1cccc(C(F)(F)F)c1 (stereo not given)	none (no result: NRP1-CendR mod, APOBEC3G inh, A3A deaminase)
C#CCNC(=O)C[C@H]1C[C@@]2(C(=O)OC)C(=C[C@H](C(C)(C)C)O[C@@H]2C)N(Cc2ccccc2)C1=O	none (no result: NRP1-CendR mod, APOBEC3G inh, A3A deaminase)
CCNC(=O)OC[C@H]1O[C@H](C#Cc2ccc(C(C)(C)C)cc2)C=C[C@H]1OC(C)=O	none (no result: NRP1-CendR mod, APOBEC3G inh, A3A deaminase)
COCCSc1nnc(-c2cccnc2)n1Cc1ccccc1	none (no result: NRP1-CendR mod, APOBEC3G inh, A3A deaminase)
CCCOc1ccc(/C=c2\sc3nc(-c4ccco4)nn3c2=O)cc1OCC	A3A deaminase 74 | APOBEC3A confirm 30 | UDG A3A counter inactive
CN1CCC(N(C)S(=O)(=O)c2ccc(NC(=O)COc3ccc([N+](=O)[O-])cc3)cc2)CC1	A3A deaminase 50 | APOBEC3A confirm 52 | UDG A3A counter inactive
CSCC[C@H](NC(=O)c1ccc(Cl)c(S(=O)(=O)N2CCCC2)c1)c1nc2ccccc2[nH]1	A3A deaminase 45.0 | APOBEC3A confirm 54.3 | UDG A3A counter inactive
C=CCNc1ccc2c(c1)OC[C@H](Cc1ccccc1)NS2(=O)=O	none (no result: NRP1-CendR mod, APOBEC3G inh, A3A deaminase)
O=[N+]([O-])c1ccc(CN2CCN(c3ccccc3Cl)CC2)o1	A3A deaminase 54 | APOBEC3A confirm inactive
CCn1c(C)nc2cc(S(=O)(=O)Nc3ccc(C)cc3)ccc21	A3A deaminase 66 | APOBEC3A confirm 55 | UDG A3A counter inactive
C[C@@H]1CN([C@H](C)CO)C(=O)c2cc(NS(=O)(=O)c3ccccc3)ccc2O[C@@H](C)CCCCO[C@@H]1CN(C)Cc1ccc(Cl)c(Cl)c1	none (no result: NRP1-CendR mod, APOBEC3G inh, A3A deaminase)
CCCn1c(/C=C/c2cc[n+](C)cc2)nc2ccccc21	A3A deaminase 57 | APOBEC3A confirm 62
CCOc1ccc(N(CC(=O)Nc2ccc(C)c(C)c2)S(=O)(=O)c2c(C)[nH]c(=O)[nH]c2=O)cc1	none
CN1CCC(N(C)S(=O)(=O)c2ccc(NC(=O)COc3ccc(F)cc3)cc2)CC1	A3A deaminase 64 | APOBEC3A confirm 58 | UDG A3A counter inactive
Cn1c(-[n+]2c(-c3ccccc3)cc(-c3ccccc3)cc2-c2ccccc2)nc2cc([N+](=O)[O-])ccc21	A3A deaminase 46 | APOBEC3A confirm 56 | UDG A3A counter inactive
COc1cccc(-c2nnn(CC(C)=O)n2)c1	A3A deaminase 53 | APOBEC3A confirm inactive | UDG A3A counter inactive
c1coc(-c2nc3c4ccccc4ccn3c2Cc2ccsc2)c1	none (no result: NRP1-CendR mod, APOBEC3G inh, A3A deaminase)
O=C(CSc1nccc(=O)[nH]1)NCc1ccco1	A3A deaminase 49 | APOBEC3A confirm 35 | UDG A3A counter inactive
COc1ccc(CCNC(=O)Cc2c(Cl)cccc2Cl)cc1	A3A deaminase 44 | APOBEC3A confirm inactive
O=C(C1CCC1)N1CCN(S(=O)(=O)c2ccc(F)cc2)CC1	A3A deaminase 45.7 | APOBEC3A confirm inactive
Cc1cccc(N2C(=O)C(Cl)=C(Nc3c(C)n(C)n(-c4ccccc4)c3=O)C2=O)c1C	NRP1-CendR mod 26
CCN(CC)CCCNC(=O)CSc1nc2cccnc2n1C	none (no result: NRP1-CendR mod, APOBEC3G inh, A3A deaminase)
Cc1ccc(C(=O)Oc2cccc(NC(=O)c3ccco3)c2)cc1S(=O)(=O)N1CCC(C)CC1	none
COC(=O)N1Cc2ccnnc2CC1c1ccccc1-c1ccc(OC)cc1 (stereo not given)	none (no result: NRP1-CendR mod, APOBEC3G inh, A3A deaminase)
NC(=O)c1ncn([C@@H]2O[C@H](C(=O)N[C@H](Cc3ccccc3)C(=O)N3CCN(CC(=O)Nc4ccccn4)CC3)[C@@H](O)[C@H]2O)n1	none (no result: NRP1-CendR mod, APOBEC3G inh, A3A deaminase)
Cc1ccccc1N=C1NC(=O)/C(=C/c2cccn2-c2cccc(C(=O)O)c2)S1	A3A deaminase 50 (no result: NRP1-CendR mod) | APOBEC3A confirm 43 | UDG A3A counter inactive
CCCCc1ccc(NC(=O)Nc2c(C)n(C)n(-c3ccccc3)c2=O)cc1	A3A deaminase 62.2 | APOBEC3A confirm inactive | UDG A3A counter inactive
O=C(Oc1ccc(Cl)c(Cl)c1)C1=CC=CN2CCS(=O)(=O)N=C12	none
COc1ccc(NC(=O)CCNS(=O)(=O)c2ccc(NC(C)=O)cc2)cc1Cl	none
COc1ccc(CCCC(=O)Nc2cc(C)ccc2OC)cc1	A3A deaminase 60 | APOBEC3A confirm inactive
CCN1C(=NCCCOC(C)C)N[C@@H](c2ccccc2)[C@H](C(=O)OC)[C@H]1C	A3A deaminase 44 | APOBEC3A confirm 61 | UDG A3A counter inactive
COc1ccc(-n2c(COc3ccccc3)nnc2SCc2nc3ccccc3[nH]2)cc1	none (no result: NRP1-CendR mod, APOBEC3G inh, A3A deaminase)
Cn1c(CC(=O)Nc2ccccc2F)nnc1SCC(=O)N1CCOCC1	A3A deaminase 40.3 | APOBEC3A confirm inactive
O=C(NCCCc1ccccc1)OC1CC2CC1[C@H]1CCCCN1C2 (stereo not given in full)	none (no result: NRP1-CendR mod, APOBEC3G inh, A3A deaminase)
O=C1COc2ccccc2C(c2nnnn2-c2ccc3ccccc3c2)N1C1CC1 (stereo not given)	none (no result: NRP1-CendR mod, APOBEC3G inh, A3A deaminase)
Cc1ccc2nc(NC(=O)C3CCN(S(=O)(=O)c4cc([N+](=O)[O-])ccc4Cl)CC3)sc2c1	A3A deaminase 42 | APOBEC3A confirm inactive
COc1cc(/C=N/n2c(-c3ccccc3)n[nH]c2=S)ccc1O	none
C[n+]1ccccc1/C=C/c1ccccc1Cl	A3A deaminase 81 | APOBEC3A confirm 67 | UDG A3A counter inactive
CCCCN1CC(COCc2ccccc2)Oc2cccc(Oc3ccc(F)cc3OC)c2S1(=O)=O (stereo not given)	none (no result: NRP1-CendR mod, APOBEC3G inh, A3A deaminase)
COc1ccccc1N/C(=N/S(=O)(=O)c1ccc(Cl)cc1)c1ccccc1	none
COc1cc(OC)cc(C(=O)Nc2cccc3c2CCCC3)c1	none
Cc1ccc(OCCC(=O)Nc2ccc(F)c(Cl)c2)cc1	none
Cc1cccc(Cn2cc(COC(=O)N(C)Cc3ccccc3)nn2)c1	none (no result: NRP1-CendR mod, APOBEC3G inh, A3A deaminase)
O=C(Nc1ccc(-c2ccccc2)cc1)c1ccco1	A3A deaminase 42 | APOBEC3A confirm inactive
Nc1[nH]c(C(=O)c2ccc(Br)cc2)c(-c2ccccc2Cl)c1C(=O)NCCc1c[nH]c2ccccc12	none (no result: NRP1-CendR mod, APOBEC3G inh, A3A deaminase)
